These results are taken from PubChem BioAssay (EPA / NIEHS).

Molecules are shown by their SMILES. Active and inactive are the calls of the source. How the source made its calls: active means hit-call score of the fitted dose curve at least 0.9, where 1 is the maximum; inactive means score below 0.9.

Read-out in this test: Cytochrome P450 7A1 (Homo sapiens) (UniProt P22680)
The experiment in a line: LTEA_HepaRG_CYP7A1: Life Technologies and Expression Analysis (LTEA) Assay for Cytochrome P450 7A1 (CYP7A1) using HepaRG (AID 2283496). Particulars: mRNA level, 48 h; actives raise or lower the signal. The protocol:
LTEA_HepaRG is a cell based, multiplexed-readout assay that uses HepaRG, a human liver cell line, with measurements taken at 48 hours after chemical dosing on a 96-well plate.LTEA_HepaRG_CYP7A1 is one of 102 assay component(s) measured in the LTEA HepaRG cell culture assay. It is a marker of NR mediated metabolism.Data from the assay component LTEA_HepaRG_CYP7A1 was analyzed into 1 endpoint. This assay endpoint, LTEA_HepaRG_CYP7A1, was analyzed with bidirectional fitting relative to DMSO as the negative control and baseline of activity. Using a type of inducible reporter, measures of mRNA induction for gain or loss-of-signal activity can be used to understand regulation of transcription factor activity. To generalize the intended target to other relatable targets, this assay endpoint is annotated to the cyp intended target family, where the subfamily is xenobiotic metabolism.
A total of 1060 chemcials from the ToxCast library were tested in eight-point concentration-response experiments. Cell culture and cytotoxicity assays were conducted at Thermo Fisher Scientific's Custom Services facility (Madison, WI). A single lot of human HepaRG cells (Thermo Fisher Scientific, Frederick, MD) was used for the cell culture experiments. 96-well format collagen type I coated plates of human HepaRG cells were prepared using established methods. Briefly, cryopreserved HepaRG cells were thawed, plated at a density of approximately 100,000 cells/well in HepaRG Thaw, Plate, and General Purpose media (HPRG770, Thermo Fisher Scientific), and incubated for 48 hours. 0.5% DMSO was selected as vehicle control to balance the requisite need of DMSO in HepaRG cultures to maintain differentiation (for example, baseline metabolism, proportions of hepatocytes vs. cholangiocytes), while enabling further hepatic receptor pathway activation (for example, PXR and CAR) in response to chemical exposure. 48 hours after plating, the culture medium was replaced with HepaRG Serum-Free Incudtion Media. Cells were exposed to each test chemical in duplicate and maintained in CO2 incubators for another 48 hours. Chemical plates were thawed to room temperature and 200x concentrations of treatment groups were prepared. 8-point conentration-reponse curves were made with the highest exposure at 100 uM, followed by half-log dilutions, all in 0.5% DMSO. Each test plate contained variouse controls, induction positive controls (1mM phenobarbital), cytotoxicity positive controls ([…] aflatoxin B1), vehicle controls (0.5% DMSO), and total lysis controls (0.5% DMSO). Cell morphology images were taken using an Essen IncuCyte FLR automated microscope, with six 96-well plates imaged in about 24 minutes. Images were captured and exported and JPEG files. Spent culture media was transfered to black-well plates for the LDH assay, and remaining media was sorted at -80 C for later use. Cells were treated with RLT buffer and frozen until shipped for gene expression analysis. Total RNA was isolated from the cell suspension in 75 uL of Buffer RLT (Qiagen, Germantown, MD 20874) by Quintiles/Expression Analysis (Durham, NC) using a custom isolation procedure. Total RNA from each plate well was transferred to a preamplification plate. Fluidigm's 96.96 Dynamic ArrayTM (Fluidigm, Amsterdam, the Netherlands) technology was used for gene expression analyses by quantitative reverse transcription polymerase chain reaction (qRT-PCR, performed by Quintiles/Expression Analysis, Durham, NC)89. Standard TaqManTM Assays (Applied Biosystems/ThermoFisher Scientific, Foster City, CA) were used to assess the expression of 93 genes selected based on their selectivity and sensitivity to important hepatic receptors known to be modulated by environmental chemicals; importance in human hepatocyte functionality; and hepatotoxicity. […]
`CC(C)(C)c1cccc(C(C)(C)C)c1O`: the compound was classed as inactive.

Regarding `OC1CCCCC1`, the call was inactive.

On to `CC[C@H](c1ccc(O)cc1)[C@@H](CC)c1ccc(O)cc1`, for which the concentration at half-maximal activity (AC50) (usually the concentration at which the activity in the assay is half-maximal) is 78.8 µM (active).

Take `CCCCCCC(=O)O`: the call was inactive.

For the compound `O=C(O)Cc1cc(I)c(Oc2cc(I)c(O)c(I)c2)c(I)c1`, the AC50 is 48.2 µM (active).

Take `Cc1cc(CCN2CCN(c3nsc4ccccc34)CC2)cc2c1NC(=O)CC2(C)C`: the AC50 was 80.6 µM (active).

For the compound `CC(C)(C)CC(C)(C)c1ccc(O)c(-n2nc3ccccc3n2)c1`, the AC50 was 50 µM (active).

On to `COCC(C)O` (stereo not given), for which the call was inactive.

As to `CCCCC(CC)COC(=O)CCCCC(=O)OCC(CC)CCCC` (stereo not given), the result was inactive.

`NC(=O)N(O)[C@@H]1C=C[C@H](Oc2cccc(Oc3ccc(F)cc3)c2)C1`: the AC50 was 74.2 µM (active).

For the compound `CCCOC(=O)c1ccc(O)cc1`, the outcome was inactive.

For the compound `Cc1cc(C)c(O)c(C)c1`, the compound was classed as inactive.

On to `CCCCCCCCCCCCN1CCCC1=O`, for which the compound was called inactive.

Regarding `COCC(C)OCC(C)O` (stereo not given), the call was inactive.

Regarding `O=C(OCCOCCOC(=O)c1ccccc1)c1ccccc1`, the result was inactive.

Take `c1ccc2c(c1)ccc1ccccc12`: the result was inactive.

For the compound `Nc1cccc2c(N)cccc12`, the AC50 was 10.1 µM (active).

Consider `CCCCCCCCCCCCc1ccccc1S(=O)(=O)O`, for which the AC50 was 93.7 µM (active).

In the case of `CC1=C(/C=C/C(C)=C/C=C/C(C)=C/C(=O)O)C(C)(C)CCC1`, the AC50 is 29.6 µM (active).

For `OCCC(F)(F)C(F)(F)C(F)(F)C(F)(F)C(F)(F)C(F)(F)F`, the result was inactive.

In the case of `Cc1oc(-c2ccccc2)nc1CCOc1ccc(C[C@H](Nc2ccccc2C(=O)c2ccccc2)C(=O)O)cc1`, the concentration at half-maximal activity (AC50) is 23.4 µM (active).

For the compound `ClC1=C(Cl)C(Cl)(Cl)C(Cl)=C1Cl`, the call was inactive.

In the case of `C=C(C)C(=O)OCCC(F)(F)C(F)(F)C(F)(F)C(F)(F)C(F)(F)C(F)(F)F`, the compound was called inactive.

As for `Oc1cccc(O)c1`, the result was inactive.

Turning to `O=C(O)c1ccccc1C(c1ccc(O)cc1)c1ccc(O)cc1`, the compound was called inactive.

Regarding `COc1ccc([N+](=O)[O-])cc1N`, the compound was classed as inactive.

For `CCCCCCCC(=O)O`, the compound was called inactive.

As to `CC(C)(C)c1cc(C(C)(C)C)c(O)c(C(C)(C)C)c1`, the AC50 is 16.6 µM (active).

With `COC(=O)CCCCC(=O)OC`, the result was inactive.

On to `CN1CCN(c2ccccc2/C=C2\SCCN(c3ccc(Cl)c(Cl)c3)C2=O)CC1`, for which the half-maximal activity concentration (AC50) is 93.9 µM (active).

With `CC(C)(C)c1ccc(O)c(C(C)(C)C)c1`, the call was inactive.

As to `CCc1nn(C2CCCCC2)c2cc(C3(C#N)CCC(C(=O)O)CC3)ccc12` (stereo not given), the concentration at half-maximal activity (AC50) is 63.3 µM (active).

For the compound `N#C[C@@H]1CC(F)(F)CN1C(=O)CNC1CC2CCC(C1)N2c1ncccn1` (stereo not given in full), the call was inactive.

Consider `NC(=O)N1C(=O)C(C(=O)c2cc(Cl)cs2)c2cc(F)c(Cl)cc21` (stereo not given), for which the AC50 was 16.6 µM (active).

For the compound `CCN(CC)CCNc1ccc(CNC=O)c2sc3ccc(OC)cc3c(=O)c12`, the AC50 is 21.7 µM (active).

Turning to `c1ccc2cc3c(ccc4ccccc43)cc2c1`, the AC50 was 20.6 µM (active).

In the case of `OCCC(F)(F)C(F)(F)C(F)(F)C(F)(F)C(F)(F)C(F)(F)C(F)(F)C(F)(F)F`, the outcome was inactive.

Regarding `CCC(=C(c1ccc(O)cc1)c1ccc(OCCN(C)C)cc1)c1ccccc1`, the compound was called inactive.

Turning to `C[C@@H]1C[C@H]2[C@@H]3CCC4=CC(=O)C=C[C@]4(C)[C@@]3(F)[C@@H](O)C[C@]2(C)[C@@]1(O)C(=O)COP(=O)(O)O`, the call was inactive.

With `O=c1c(-c2ccc(O)cc2)coc2cc(O)ccc12`, the compound was called inactive.
